TDP1 cell noCPT – qHTS for Inhibitors of human tyrosyl-DNA phosphodiesterase 1 (TDP1): qHTS in cells in absence of CPT. Potency, µM (doses to about 46.2 µM), usual class: inhibitors. DT40 Tdp1-/- hTDP1 cells, no CPT, ATP luminescence, 48 h. 420,000 tested, 15% active. AID 686978, 2013; further: nearly all actives have a fitted effect of over 55% in size
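Growth kinetics read by CellTiter-Glo luminescence after ≥48 hr at 37 °C. Cells: DT40 Tdp1-/- stably carrying human TDP1, 400 per well, compound exposure in the absence of CPT (DMSO vehicle).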
IL1B secr inh – qHTS for Inhibitors of Inflammasome Signaling: IL-1-beta AlphaLISA Primary Screen | THP-1 LPS/ATP IL-1B secretion, AlphaLISA, 16 h; active compounds read low | activity change, % at 57.5 µM | 360,000 tested, 4.7% active; in the data active means activity change below about -50%; inconclusive means mostly about -30% to -49%
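THP-1 cells pretreated 1 hr with compounds (up to 57.5 uM final), then stimulated with LPS (250 ng/mL final) plus ATP (1.25 mM final); secreted IL-1B measured by AlphaLISA after 16 hr, decreased signal indicating inhibition.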
DT40 TDP1 CPT – qHTS for Inhibitors of human tyrosyl-DNA phosphodiesterase 1 (TDP1): qHTS in cells in presence of CPT. chicken DT40 Tdp1-/-;hTDP1 cells + 20 nM CPT, ATP luminescence, 48 h. Potency, µM (highest dose often 46.2 µM), most hits filed as inhibitors. 420,000 tested, 12% active; further: nearly all actives have a fitted effect of over 55% in size
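Chicken DT40 Tdp1-/- cells stably complemented with human TDP1 were seeded at 400 cells/well in medium containing 20 nM camptothecin, exposed to pin-transferred compounds, and grown at 37 °C for at least 48 hr. Viability was read as ATP luminescence.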
TDP1 block – qHTS Assay for Inhibitors of Tyrosyl-DNA Phosphodiesterase (TDP1); Potency, µM (top dose mostly 130 µM), hits mostly inhibitors; recombinant TDP1, AlphaScreen DNA substrate cleavage; Tyrosyl-DNA phosphodiesterase 1 (Homo sapiens), Q9NUW8; AID 485290, 2010; 350,000 tested, 0.28% active; further: nearly all actives have a fitted effect of over 40% in size
Target sequence (Q9NUW8 whole entry, looked up): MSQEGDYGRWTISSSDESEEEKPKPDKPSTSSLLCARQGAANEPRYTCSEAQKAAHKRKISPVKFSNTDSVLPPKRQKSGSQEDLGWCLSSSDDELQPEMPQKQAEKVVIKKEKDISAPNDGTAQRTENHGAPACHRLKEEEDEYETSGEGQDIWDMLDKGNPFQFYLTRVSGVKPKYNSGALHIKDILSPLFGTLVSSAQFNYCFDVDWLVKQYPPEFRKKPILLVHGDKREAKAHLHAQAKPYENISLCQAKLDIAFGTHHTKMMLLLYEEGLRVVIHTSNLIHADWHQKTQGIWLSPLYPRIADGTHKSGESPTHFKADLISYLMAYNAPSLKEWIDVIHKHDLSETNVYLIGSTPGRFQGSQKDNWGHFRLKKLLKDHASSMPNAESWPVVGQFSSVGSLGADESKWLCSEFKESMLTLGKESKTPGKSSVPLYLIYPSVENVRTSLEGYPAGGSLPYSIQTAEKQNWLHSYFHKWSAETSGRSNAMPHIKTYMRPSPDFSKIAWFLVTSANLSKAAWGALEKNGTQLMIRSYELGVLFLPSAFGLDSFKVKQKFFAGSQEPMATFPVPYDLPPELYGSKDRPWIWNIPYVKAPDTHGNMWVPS
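Recombinant E. coli-expressed Tdp1 (1 nM) preincubated with compound 15 min at RT, then 5'-biotin/3'-phosphotyrosine-FITC DNA substrate (15 nM) added for 5 min. AlphaScreen beads (10 ug/ml) added, 10 min RT; tyrosine-FITC cleavage read as signal loss.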
CtBP-E1A inh – qHTS Assay for Inhibitors of the CtBP/E1A Interaction | AlphaScreen GST-E1A/His-CtBP binding, 1536-well; active compounds read low | 340,000 tested, 0.49% active | AID 651724, 2012 | activity change, % (no concentration beside the values); in the data active means activity change below about -65%; inconclusive means mostly about -30% to -63%
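Protein mix (5X: 125 nM each GST-E1A, His-CtBP) was incubated with pinned compound 2 h at 37 deg C in dark, in 50 mM Tris pH 8.0 buffer with 300 mM NaCl. Glutathione donor and nickel acceptor beads followed; AlphaScreen signal read after 1 h.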
Six1-Eya2 blk – qHTS Assay for Inhibitors of the Six1/Eya2 Interaction; Homeobox protein SIX1 (Homo sapiens) + Protein phosphatase EYA2 (Homo sapiens), …; AID 651725, 2012; AlphaScreen GST-Six1/His-Eya2 binding, biochemical; active compounds read low; activity change, % (test concentration not listed); 360,000 tested, 0.56% active; in the data active means activity change below about -65%; inconclusive means mostly about -30% to -63%
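Six1/Eya2 binding was read as AlphaScreen signal after compounds were pinned into GST-Six1 plus His-tagged Eya2 (5X stock 250/500 nM) in pH 8.0 Tris/NaCl/TCEP buffer, beads added, then incubated 1 h, 37 C, dark.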
Hits are given with their value; . = inactive; ? = inconclusive; / = no result given; ! = a repeat was not active; [ ] = dose if it differs, or a comment. Only some compounds are listed: those with a hit (about 18% of all), similar ones and a draw of the others. Unless noted, the call rests on the fitted dose curve; in most records, active means well fitted curve in the direction sought with a large enough effect; inconclusive means small, poorly fitted or top-dose-only effect, or another doubt; inactive means no such curve, though single readings can be large; an effect the other way counts as inactive or inconclusive.

SMILES | TDP1 cell noCPT | IL1B secr inh | DT40 TDP1 CPT | TDP1 block | CtBP-E1A inh | Six1-Eya2 blk
COc1cccc(C(=O)OCC(=O)NC(=O)NC2CCCC2)c1O | . | . | . | . | . | .
NC(=O)c1ccc(NC(=O)COC(=O)c2ccc3c(c2)OCO3)cc1 | . | . | . | . | / | .
COc1ccc(NC(=O)c2c(Cl)nc3ccccn23)cc1 | . | . | . | . | . | .
COc1cccc(-c2cnc(C(O)c3ccc(F)c(F)c3)[nH]2)c1 (configuration not stated) | ? | . | ? | / | . | .
CSc1nc2ccc(NC(=O)c3c(-c4ccccc4)noc3C)cc2s1 | ? | -65.2 | . | / | . | .
COc1ccc(-n2nc([N+](=O)[O-])c(=NCCc3ccccc3)n2O)cc1 | ? | . | 16µM | . | . | ?
CC(=O)CCC(=O)N1CCCC(CNC(=O)c2ccc(-c3ccccc3)cc2)C1 (configuration not stated) | ? | . | ? | . | / | .
OC(COC(c1ccc(Cl)cc1)c1ccc(Cl)cc1)CN1CCN(c2ccccn2)CC1 (configuration not stated) | 16µM | -84 | ? | . | . | .
COc1ccc(CNc2nc3c(c(=O)n(Cc4ccc(Cl)cc4)c(=O)n3C)n2C)cc1 | 23µM | ? | 18µM | . | . | .
Cn1cc(S(=O)(=O)NCC2CCCO2)c(=O)n(C)c1=O (configuration not stated) | . | . | . | / | . | .
Cc1cccc(N2CCCn3c2nc2c3c(=O)n(CCN3CCOCC3)c(=O)n2C)c1 | ? | . | 21µM | . | . | .
CCCC(=O)C1=C(O)C(C(=O)OC)C(C)(C)CC1=Nc1ccc(OC)cc1 (configuration not stated) | 21µM | . | ? | . | . | .
COc1ccc(C2(C)NC(=O)N(Cc3cc(Cl)cc4c3OCOC4)C2=O)cc1OC (configuration not stated) | ? | . | . | . | . | .
O=C(CSc1nc2c(oc3ccccc32)c(=O)n1-c1ccccc1)Nc1ccccc1F | ? | / | ? | . | / | /
CCOc1ccc(OCCC(=O)OCC(=O)N2CCN(S(=O)(=O)c3ccc(C)cc3)CC2)cc1 | 15µM | -73 | 15µM | . | . | .
COc1ccccc1NC(=O)c1cc(-c2cc(OC)c(OC)c(OC)c2)nc2ccccc12 | 7.31µM | . | 9.2µM | . | . | .
C[C@@]12CCC3c4ccc(O)cc4CCC3C1CCC2O (some centres not stated) | ? | / | ? | . | / | /
CCCC(=O)O[C@]1(C(=O)COC(C)=O)CC[C@H]2[C@@H]3C[C@H](F)C4=CC(=O)C=C[C@]4(C)[C@@]3(F)[C@@H](O)C[C@@]21C | ? | -75 | 24µM! | . | . | .
C=CC(=O)Nc1ccc(CN2C(=O)N(c3c(Cl)c(OC)cc(OC)c3Cl)Cc3cnc(NCCCCN(CC)CC)nc32)cc1 | 13µM | -67 | 12µM | . | . | .
Cc1nc(N2CCNCC2)c2c3c(sc2n1)CCCC3 | ? | . | ? | / | / | .
CC1CCN(C(=O)/C=C/c2ccc(C(C)(C)C)cc2)CC1 | 21µM | . | ? | . | . | .
O=C(C1CCCN(S(=O)(=O)c2ccccc2)C1)N1CCCCCC1 (configuration not stated) | 16.4µM | . | . | . | . | .
Cn1c(=O)c(/C(N)=N/OC(=O)c2ccccc2)cn(-c2ccccc2)c1=O | ? | . | ? | . | . | .
COc1cc(CNc2ncnc3c2ncn3[C@H]2CN(Cc3cccc(C(F)(F)F)c3)C[C@@H](CO)O2)cc(OC)c1OC | 16µM | . | 18µM | / | . | .
COc1ccc(-c2nc3cnc(N(C)C)nc3n(Cc3ccc(F)cc3)c2=O)cc1 | . | / | . | / | / | /
SMILES | TDP1 cell noCPT | IL1B secr inh | DT40 TDP1 CPT | TDP1 block | CtBP-E1A inh | Six1-Eya2 blk
CC1CCN(CCOc2ccccc2-c2ccccc2)CC1 | ? | . | . | . | . | .
C/C(=N\Nc1nc(C)cc(-c2ccccc2)n1)c1ccc(F)cc1 | 7.31µM | . | ? | / | / | .
O=C1[C@H]2CCn3c(=O)n(-c4ccccc4)c(=O)n3[C@H]2[C@H](O)[C@H]2O[C@@H]12 | / | / | / | .[21 µM] | / | /
COC(=O)/C(=C\c1ccc(O)cc1)c1nc2ccccc2[nH]1 | ? | . | ? | . | / | .
COc1ccccc1Oc1ccc(N/C=C/C(=O)c2ccco2)cc1 | 18µM | -52 | ? | . | . | .
Cc1sc2ncn(CC(=O)OC(C)C(=O)NC(C)(C)C)c(=O)c2c1C (configuration not stated) | . | . | . | . | . | .
CC(=O)OCOC(=O)CN(CC(=O)OCOC(C)=O)c1ccccc1OCCOc1ccccc1N(CC(=O)OCOC(C)=O)CC(=O)OCOC(C)=O | 1.56µM | / | 1.39µM | / | / | /
CCc1ccc(C(C#N)=CC=Cc2ccccc2)cc1 | 21µM | ? | ? | / | . | .
CCOC(=O)c1ccccc1NC(=O)c1cccs1 | . | . | . | . | . | .
CCCc1cc(CN(C)C(=O)c2ccc(OC3CCN(C(C)=O)CC3)c(OC)c2)[nH]n1 | . | . | . | / | . | .
COc1ccc(OC)c2sc(N(CCN(C)C)C(=O)/C=C/c3cccs3)nc12 | ? | -103 | ? | . | . | .
O=[N+]([O-])c1cc(S(=O)(=O)N2CCOCC2)ccc1OCc1ccccc1C(F)(F)F | . | . | . | . | . | .
CCOc1cccc(C(=O)N(Cc2ccc(F)cc2)Cc2ccco2)c1 | 16µM | / | 23µM | . | / | /
COc1ccc(-c2nnc3sc(-c4ccco4)nn23)cc1OC | . | . | . | . | . | .
COc1ccccc1CNC(=O)c1cc(C(C)C)nc2ccccc12 | ? | . | ? | . | . | .
COc1ccccc1NC(=O)c1ccc2c(c1)N(CC(=O)NC(C)(C)C)C(=O)C(C)(C)O2 | . | . | . | / | . | .
C=C(C(=O)c1ccccc1)C(NC(C)(C)C)c1ccccc1 (configuration not stated) | 2.3µM | -101 | 2.1µM | / | . | .
O=C1[C@H](Cc2ccccc2)NCC=CC[C@@H](c2ccc(Cl)cc2)N1Cc1ccc(Cl)cc1 | ? | -60 | ? | / | . | .
CCN(CCCNC(=O)c1ccc(Sc2ccc(Cl)cc2)c(NC(C)=O)c1)c1ccccc1 | 23.1µM | / | ? | . | / | /
Cc1nc(N2CCN(S(=O)(=O)c3ccccc3)CC2)c2cc(-c3ccccc3)sc2n1 | ? | . | 15µM | . | . | .

Screening data deposited in PubChem by National Center for Advancing Translational Sciences (NCATS).
